# Data published in PubChem BioAssay AID624496 (National Center for Advancing Translational Sciences (NCATS), 2012).
# Records with an inconclusive call do not appear. The source made the active and inactive calls. Calls come from the whole dose curve; as a rule, active = well fitted inhibition curve with a large enough effect; inconclusive = small, poorly fitted or top-dose-only effect, or another doubt; inactive = no such curve, though single readings can be large or run the other way.
# Molecular target: D(2) dopamine receptor (Homo sapiens) (UniProt P14416)
# Sequence (P14416 whole entry, looked up): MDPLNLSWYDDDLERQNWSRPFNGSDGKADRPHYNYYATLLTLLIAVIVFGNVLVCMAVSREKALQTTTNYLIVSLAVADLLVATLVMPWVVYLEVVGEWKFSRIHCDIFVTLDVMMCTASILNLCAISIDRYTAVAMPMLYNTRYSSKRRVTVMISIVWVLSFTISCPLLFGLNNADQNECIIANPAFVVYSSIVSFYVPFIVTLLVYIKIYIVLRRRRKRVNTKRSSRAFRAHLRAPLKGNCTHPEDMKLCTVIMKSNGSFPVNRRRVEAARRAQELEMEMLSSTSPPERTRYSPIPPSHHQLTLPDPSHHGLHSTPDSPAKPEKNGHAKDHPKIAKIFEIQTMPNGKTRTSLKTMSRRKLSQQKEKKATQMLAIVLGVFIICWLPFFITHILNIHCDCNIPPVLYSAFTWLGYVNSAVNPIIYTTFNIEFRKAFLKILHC
# Assay: HTS Assay for Allosteric Antagonists of the Human D2 Dopamine Receptor: SAR in Primary Assay.
# Conditions: HEK293 T-REx D2 cells, calcium flux, dopamine EC80 antagonism; activity, negative = inhibition: at 41.8 µM (top of the series) unless noted
# Text: Dopamine receptors (DARs) are involved in the etiology and/or therapy of a number of neuropsychiatric and endocrine disorders. For instance, all receptor-based antiparkinsonian drugs work via stimulating the D2 DAR subtype whereas all FDA-approved antipsychotic agents are antagonists of this receptor. […] There are three different types of allosteric modulators that we are seeking, two of which will stimulate or augment receptor signaling, allosteric agonists and potentiators, while the third, allosteric antagonists, will attenuate receptor signaling. The present project is looking for compound antagonism after an EC80 addition of dopamine by tracking calcium flux in a […], inducible Hek293 Trex D2 cell line, which act through an allosteric site. NIH Chemical Genomics Center [NCGC] NIH Molecular Libraries Probe Centers Network [MLPCN] MLPCN Grant: NS064831 Assay Submitter (PI): David Sibley
# Freshly passaged cells are plated in 1536 well black, clear bottom plates at a density of 4000 cells/well in 3 ul of complete media containing 1x tetracycline inducer. After an overnight incubation at 30 deg C in 5% CO2, cells are loaded with 2 ul of the no wash Calcium Assay Kit (ABD Bioquest) and incubated at room temperature for 30 to 90 minutes. Agonist read: A 10 cycle (1 second/cycle) baseline measurement is taken and then the FDSS online 1536 pintool delivers 23 nl of compound library (as well as dopamine controls) to the plate. The plate is measured for kinetically at 1 cycle/sec for 180 seconds. Following the 180 second read, 1 ul of an EC80 (negative modulation assay) is delivered by an onboard pipette head. Measurements are taken kinetically for an additional 180 seconds.
SMILES,Potency,"activity, negative = inhibition"
CCN1C(=O)c2ccccc2S(=O)c2ccc(C(=O)NCc3ccc(C#N)cc3)cc21 (stereo unspecified),0.141 µM (active),
CCN1C(=O)c2ccccc2[S@](=O)c2ccc(C(=O)NCc3ccc(C#N)cc3)cc21,0.223 µM (active),
CCN1C(=O)c2ccccc2S(=O)c2ccc(C(=O)NC(C)c3ccccc3)cc21 (stereo unspecified),0.353 µM (active),
CCN1C(=O)c2ccccc2S(=O)c2ccc(C(=O)NCc3ccccc3OC)cc21 (stereo unspecified),,-21.4% (active)
CCN1C(=O)c2ccccc2S(=O)(=O)c2ccc(C(=O)NCc3ccc(OC)cc3)cc21,,-113%
CCCN1C(=O)c2ccccc2S(=O)c2ccc(C(=O)NCc3ccc(OC)cc3)cc21 (stereo unspecified),1.77 µM (active),
COc1ccc(NC(=O)c2ccc3c(c2)N(C)C(=O)c2ccccc2S3=O)cc1 (stereo unspecified),11.2 µM (active),
COc1ccc(CNC(=O)c2ccc3c(c2)C(=O)c2ccccc2C3=O)cc1,,-113%
CCN1C(=O)c2ccccc2[S@](=O)c2ccc(C(=O)N[C@H](C)c3ccc(Br)cc3)cc21,8.87 µM (active),
CCN1C(=O)c2ccccc2S(=O)c2ccc(C(=O)NCc3ccc(S(C)(=O)=O)cc3)cc21 (stereo unspecified),0.56 µM (active),
CCN1C(=O)c2ccccc2S(=O)c2ccc(C(=O)Nc3ccccc3)cc21 (stereo unspecified),0.141 µM (active),
